{"source": "PubChem BioAssay (NCATS)", "key": {"[1]": {"target": "Rap guanine nucleotide exchange factor 3 (Homo sapiens) (UniProt O95398)", "sequence (O95398 whole entry, looked up)": "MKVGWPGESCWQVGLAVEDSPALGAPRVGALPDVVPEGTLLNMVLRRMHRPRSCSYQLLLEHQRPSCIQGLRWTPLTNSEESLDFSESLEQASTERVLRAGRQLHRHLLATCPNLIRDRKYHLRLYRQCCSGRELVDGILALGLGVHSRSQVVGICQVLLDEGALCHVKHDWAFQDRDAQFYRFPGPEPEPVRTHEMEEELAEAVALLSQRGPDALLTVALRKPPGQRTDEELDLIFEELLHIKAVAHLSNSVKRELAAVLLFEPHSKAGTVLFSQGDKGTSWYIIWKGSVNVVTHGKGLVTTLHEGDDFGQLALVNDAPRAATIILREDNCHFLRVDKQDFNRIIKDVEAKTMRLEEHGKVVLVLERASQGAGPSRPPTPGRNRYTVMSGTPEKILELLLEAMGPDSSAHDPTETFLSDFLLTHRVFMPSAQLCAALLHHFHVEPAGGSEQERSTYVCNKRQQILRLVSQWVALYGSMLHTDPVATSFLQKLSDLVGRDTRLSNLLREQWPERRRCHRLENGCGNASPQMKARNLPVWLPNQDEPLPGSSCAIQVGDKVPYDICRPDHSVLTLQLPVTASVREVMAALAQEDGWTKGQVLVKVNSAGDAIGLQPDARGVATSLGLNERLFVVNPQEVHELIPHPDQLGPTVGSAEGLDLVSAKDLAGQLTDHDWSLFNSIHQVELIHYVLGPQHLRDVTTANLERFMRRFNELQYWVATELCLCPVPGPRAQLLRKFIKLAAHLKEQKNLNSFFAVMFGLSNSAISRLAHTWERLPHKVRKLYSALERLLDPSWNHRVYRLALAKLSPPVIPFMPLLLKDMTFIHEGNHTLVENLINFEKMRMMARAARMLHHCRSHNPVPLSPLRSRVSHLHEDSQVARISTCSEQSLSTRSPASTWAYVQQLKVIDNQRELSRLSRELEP", "test": "Confirmatory qHTS for antagonist of cAMP-regulated guanine nucleotide exchange factor 3 (EPAC1) (AID 1645880); further: nearly all actives have a fitted effect of over 55% in size; further: potency means the concentration at half of the fitted maximal effect", "outline": "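Nucleotide exchange uses 100 nM EPAC1, 250 nM RAP1B-BODIPY-GDP and 50 uM GDP, with compounds in a concentration-titration series. After 5 min at room temperature, fluorescence (480 nm ex/540 nm em) is read every 5 min for 30 min. Data are normalized to control ATA and DMSO.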"}, "[2]": {"target": "Rap guanine nucleotide exchange factor 3 (Homo sapiens) (UniProt O95398)", "test": "Confirmatory qHTS for agonist of cAMP-regulated guanine nucleotide exchange factor 3 (EPAC1) (AID 1645881);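 further: EPAC1 catalysed release of BODIPY-GDP from Rap1B seen as fluorescence loss; nearly all actives have a fitted effect of over 75% in size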"}, "[3]": {"target": "Rap guanine nucleotide exchange factor 4 (Homo sapiens) (UniProt Q8WZA2)", "sequence (Q8WZA2 whole entry, looked up)": "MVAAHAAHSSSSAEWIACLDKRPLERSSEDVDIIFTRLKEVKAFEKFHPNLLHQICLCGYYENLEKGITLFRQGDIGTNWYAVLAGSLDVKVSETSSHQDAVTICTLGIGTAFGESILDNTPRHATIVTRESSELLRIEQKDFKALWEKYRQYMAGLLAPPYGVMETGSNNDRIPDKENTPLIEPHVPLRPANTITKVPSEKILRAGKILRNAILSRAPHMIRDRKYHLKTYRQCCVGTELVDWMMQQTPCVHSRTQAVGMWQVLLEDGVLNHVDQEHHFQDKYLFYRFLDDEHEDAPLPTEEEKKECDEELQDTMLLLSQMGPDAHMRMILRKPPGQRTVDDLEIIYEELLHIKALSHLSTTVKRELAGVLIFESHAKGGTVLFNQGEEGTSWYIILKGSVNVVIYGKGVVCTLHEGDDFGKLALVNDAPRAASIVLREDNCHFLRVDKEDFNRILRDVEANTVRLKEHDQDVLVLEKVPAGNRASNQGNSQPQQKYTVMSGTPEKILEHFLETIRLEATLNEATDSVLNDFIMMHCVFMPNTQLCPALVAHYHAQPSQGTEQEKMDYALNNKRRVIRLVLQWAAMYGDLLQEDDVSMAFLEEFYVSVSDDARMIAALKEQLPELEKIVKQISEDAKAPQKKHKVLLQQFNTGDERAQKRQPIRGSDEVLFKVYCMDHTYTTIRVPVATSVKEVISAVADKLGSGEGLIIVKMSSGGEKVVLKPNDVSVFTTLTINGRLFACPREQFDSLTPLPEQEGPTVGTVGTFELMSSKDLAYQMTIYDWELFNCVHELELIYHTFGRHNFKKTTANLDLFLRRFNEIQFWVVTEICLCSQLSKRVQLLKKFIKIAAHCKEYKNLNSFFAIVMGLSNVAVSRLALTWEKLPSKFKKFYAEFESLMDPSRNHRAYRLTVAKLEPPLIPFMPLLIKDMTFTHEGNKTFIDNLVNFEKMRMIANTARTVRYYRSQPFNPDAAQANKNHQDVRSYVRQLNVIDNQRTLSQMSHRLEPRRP", "test": "Confirmatory qHTS for agonist of cAMP-regulated guanine nucleotide exchange factor 4 (EPAC2) (AID 1645884);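 further: nucleotide exchange releases bodipy-GDP from Rap1 and this lowers its fluorescence; nearly all actives have a fitted effect of over 65% in size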"}, "[4]": {"target": "Rap guanine nucleotide exchange factor 4 (Homo sapiens) (UniProt Q8WZA2)", "test": "Confirmatory qHTS for antagonist of cAMP-regulated guanine nucleotide exchange factor 4 (EPAC2) (AID 1645885); further: nearly all actives have a fitted effect of over 25% in size; further: potency means the concentration at half of the fitted maximal effect"}}, "note": "Inconclusive results are not listed. A call without a number means that no potency is given here. A number with no mark means an inactive call. Activity calls are given as the source filed them. The call rests on the fitted dose curve; in most records, active means well fitted curve in the direction sought with a large enough effect; inconclusive means small, poorly fitted or top-dose-only effect, or another doubt; inactive means no such curve, though single readings can be large; an effect the other way counts as inactive or inconclusive.", "data": [{"compound": "COc1ccc(C2CN=NC23CCc2ccccc2C3=O)cc1", "note": "(centres undefined)", "values": [{"measurement": "Potency", "setting": "[1]", "result": "inactive"}, {"measurement": "Potency", "setting": "[2]", "result": "inactive"}, {"measurement": "Potency", "setting": "[3]", "result": "inactive"}]}, {"compound": "Cc1cc(/C=C/c2ccnc3ccccc23)ccc1N(C)C", "values": [{"measurement": "Potency", "setting": "[1]", "result": "inactive"}, {"measurement": "Potency", "setting": "[2]", "result": "inactive"}, {"measurement": "Potency", "setting": "[3]", "result": "inactive"}]}, {"compound": "C=CCOc1ccc(Br)cc1/C=C1/SC(=Nc2ccc(C(=O)O)cc2)NC1=O", "values": [{"measurement": "Potency", "setting": "[1]", "result": "30.1 µM (active)"}, {"measurement": "Potency", "setting": "[2]", "result": "inactive"}, {"measurement": "Potency", "setting": "[3]", "result": "inactive"}]}, {"compound": "CN1CC(O)C2=CC(=O)C(=O)C=C21", "note": "(centres undefined)", "values": [{"measurement": "Potency", "setting": "[1]", "result": "2.8 µM (active)"}, {"measurement": "Potency", "setting": "[2]", "result": "inactive"}, {"measurement": "Potency", "setting": "[3]", "result": "inactive"}]}, {"compound": "COc1cc(-c2noc(C)c2-c2ccc3[nH]ccc3c2)cc(OC)c1OC", "values": [{"measurement": "Potency", "setting": "[1]", "result": "inactive"}, {"measurement": "Potency", "setting": "[2]", "result": "inactive"}, {"measurement": "Potency", "setting": "[3]", "result": "inactive"}]}, {"compound": "COc1cc(OC)c2c(-c3ccccc3)cc(=O)oc2c1", "values": [{"measurement": "Potency", "setting": "[1]", "result": "inactive"}, {"measurement": "Potency", "setting": "[2]", "result": "inactive"}, {"measurement": "activation", "setting": "[3]", "result": "5.59% [at 17.1 µM, percent relative to cAMP agonist control]"}]}, {"compound": "CCOC(=O)C1CCCN(C(=O)c2cnn(-c3nccc(-c4cc(C)sc4C)n3)c2C)C1", "note": "(centres undefined)", "values": [{"measurement": "Potency", "setting": "[1]", "result": "inactive"}, {"measurement": "Potency", "setting": "[2]", "result": "inactive"}, {"measurement": "Potency", "setting": "[3]", "result": "inactive"}]}, {"compound": "C[C@@H]1CCC(=O)N(CC[C@H](Oc2ccccc2)c2ccccc2)CC1", "values": [{"measurement": "Potency", "setting": "[1]", "result": "inactive"}, {"measurement": "Potency", "setting": "[2]", "result": "inactive"}, {"measurement": "Potency", "setting": "[3]", "result": "inactive"}]}, {"compound": "CN(CCc1ccccc1)C(=O)c1cc(COc2cccc(C(F)(F)F)c2)on1", "values": [{"measurement": "Potency", "setting": "[1]", "result": "inactive"}, {"measurement": "Potency", "setting": "[2]", "result": "inactive"}, {"measurement": "Potency", "setting": "[3]", "result": "inactive"}]}, {"compound": "O=c1c2ccccc2oc2ccc(Oc3ccccc3)cc12", "values": [{"measurement": "Potency", "setting": "[1]", "result": "inactive"}, {"measurement": "Potency", "setting": "[2]", "result": "inactive"}, {"measurement": "Potency", "setting": "[3]", "result": "inactive"}]}, {"compound": "CC(=O)N(/N=C1/C(=O)Nc2ccccc21)c1ccccc1", "values": [{"measurement": "Potency", "setting": "[1]", "result": "67.5 µM (active)"}, {"measurement": "Potency", "setting": "[2]", "result": "inactive"}, {"measurement": "Potency", "setting": "[3]", "result": "inactive"}]}, {"compound": "Cc1ccc2nccc(/C=C/c3ccc(N(C)C)cc3)c2c1", "values": [{"measurement": "Potency", "setting": "[1]", "result": "inactive"}, {"measurement": "Potency", "setting": "[2]", "result": "inactive"}, {"measurement": "Potency", "setting": "[3]", "result": "inactive"}]}, {"compound": "COc1ccc(C(=O)c2ccc(OC)cc2OC)cc1", "values": [{"measurement": "Potency", "setting": "[1]", "result": "inactive"}, {"measurement": "Potency", "setting": "[2]", "result": "inactive"}]}, {"compound": "COC(=O)c1cc(Br)c(=O)n(CCC2=CCCCC2)c1", "values": [{"measurement": "Potency", "setting": "[1]", "result": "inactive"}, {"measurement": "Potency", "setting": "[2]", "result": "inactive"}, {"measurement": "activation", "setting": "[3]", "result": "0% [at 17.1 µM, percent relative to cAMP agonist control]"}]}, {"compound": "CCc1ccc([C@@H]2CC=C(C(=O)O)[C@H](c3ccc(Br)cc3)N2S(=O)(=O)c2ccc(C)cc2)cc1", "values": [{"measurement": "Potency", "setting": "[1]", "result": "17.8 µM (active)"}, {"measurement": "Potency", "setting": "[2]", "result": "inactive"}, {"measurement": "activation", "setting": "[3]", "result": "-5.28% [at 17.1 µM, percent relative to cAMP agonist control]"}]}, {"compound": "CCCCOC(=O)Nc1ccc(S(=O)(=O)Nc2nccs2)cc1", "values": [{"measurement": "Potency", "setting": "[1]", "result": "inactive"}, {"measurement": "Potency", "setting": "[2]", "result": "inactive"}, {"measurement": "Potency", "setting": "[3]", "result": "inactive"}]}, {"compound": "C(=C\\c1ccnc2ccccc12)/c1ccc2ccccc2n1", "values": [{"measurement": "Potency", "setting": "[1]", "result": "inactive"}, {"measurement": "Potency", "setting": "[2]", "result": "inactive"}, {"measurement": "Potency", "setting": "[3]", "result": "inactive"}]}, {"compound": "CC(=O)C(C(c1ccccc1)c1c[nH]c2ccccc12)[N+](=O)[O-]", "note": "(centres undefined)", "values": [{"measurement": "Potency", "setting": "[1]", "result": "inactive"}, {"measurement": "Potency", "setting": "[2]", "result": "inactive"}]}, {"compound": "CC(C)(C)[C@H]1CCC(=O)N([C@H](CN=[N+]=[N-])Cc2ccccc2)CC1", "values": [{"measurement": "Potency", "setting": "[1]", "result": "inactive"}, {"measurement": "Potency", "setting": "[2]", "result": "inactive"}, {"measurement": "Potency", "setting": "[3]", "result": "inactive"}]}, {"compound": "Cc1ccc(CN2C(=O)CSC2c2ccc(F)cc2)cc1", "note": "(centres undefined)", "values": [{"measurement": "Potency", "setting": "[1]", "result": "inactive"}, {"measurement": "Potency", "setting": "[2]", "result": "inactive"}, {"measurement": "Potency", "setting": "[3]", "result": "inactive"}]}, {"compound": "COc1cccc(CN(C)C(=O)c2cnn(-c3ncc4c(n3)-c3ccccc3CCC4)c2C)c1", "values": [{"measurement": "Potency", "setting": "[1]", "result": "inactive"}, {"measurement": "Potency", "setting": "[2]", "result": "inactive"}, {"measurement": "Potency", "setting": "[3]", "result": "inactive"}]}, {"compound": "Cc1cccc(N(C(=O)c2csnn2)C(C(=O)NCc2ccccc2)c2cccs2)c1", "note": "(centres undefined)", "values": [{"measurement": "Potency", "setting": "[1]", "result": "inactive"}, {"measurement": "Potency", "setting": "[2]", "result": "inactive"}, {"measurement": "Potency", "setting": "[3]", "result": "inactive"}]}, {"compound": "Cc1ccc(C2SCC(=O)N2Cc2ccccc2)cc1", "note": "(centres undefined)", "values": [{"measurement": "Potency", "setting": "[1]", "result": "inactive"}, {"measurement": "Potency", "setting": "[2]", "result": "inactive"}, {"measurement": "Potency", "setting": "[3]", "result": "inactive"}]}, {"compound": "CCOC(=O)c1ccc(N(C(=O)c2ccccc2)c2ccccc2)cc1", "values": [{"measurement": "Potency", "setting": "[1]", "result": "inactive"}, {"measurement": "Potency", "setting": "[2]", "result": "inactive"}]}, {"compound": "COCCN(CCOC)c1nc(-c2ccccc2)nc2ccccc12", "values": [{"measurement": "Potency", "setting": "[1]", "result": "inactive"}, {"measurement": "Potency", "setting": "[2]", "result": "inactive"}, {"measurement": "Potency", "setting": "[3]", "result": "inactive"}]}, {"compound": "CC1COc2ccccc2N1S(=O)(=O)c1cc(Cl)ccc1Cl", "note": "(centres undefined)", "values": [{"measurement": "Potency", "setting": "[1]", "result": "inactive"}, {"measurement": "Potency", "setting": "[2]", "result": "inactive"}]}, {"compound": "O=C(CN1Cc2ccccc2OC(c2ccsc2)C1)N1CCN(Cc2ccc3c(c2)OCO3)CC1", "note": "(centres undefined)", "values": [{"measurement": "Potency", "setting": "[1]", "result": "inactive"}, {"measurement": "Potency", "setting": "[2]", "result": "inactive"}, {"measurement": "Potency", "setting": "[3]", "result": "inactive"}]}, {"compound": "COc1ccc(Cl)cc1NC(=O)CN(C)Cc1cccs1", "values": [{"measurement": "Potency", "setting": "[1]", "result": "inactive"}, {"measurement": "Potency", "setting": "[2]", "result": "inactive"}]}, {"compound": "Cc1ccc(S(=O)(=O)N2[C@@H](c3cccc(Cl)c3)C(C(=O)O)=CC[C@H]2c2ccc(C(C)C)cc2)cc1", "values": [{"measurement": "Potency", "setting": "[1]", "result": "67.5 µM (active)"}, {"measurement": "Potency", "setting": "[2]", "result": "inactive"}, {"measurement": "Potency", "setting": "[3]", "result": "inactive"}]}, {"compound": "Cc1ccc2c(/C=C/c3ccc(N(C)C)cc3)ccnc2c1C", "values": [{"measurement": "Potency", "setting": "[1]", "result": "inactive"}, {"measurement": "Potency", "setting": "[2]", "result": "inactive"}, {"measurement": "Potency", "setting": "[3]", "result": "inactive"}]}, {"compound": "Cc1cc(C)cc(NC(=O)c2sc3nc(-c4ccccc4)cn3c2C)c1", "values": [{"measurement": "Potency", "setting": "[1]", "result": "inactive"}, {"measurement": "Potency", "setting": "[2]", "result": "inactive"}, {"measurement": "Potency", "setting": "[3]", "result": "inactive"}]}, {"compound": "Cc1[nH]c2ccccc2c1/C=C/c1ccc2ccccc2n1", "values": [{"measurement": "Potency", "setting": "[1]", "result": "inactive"}, {"measurement": "Potency", "setting": "[2]", "result": "inactive"}, {"measurement": "Potency", "setting": "[3]", "result": "inactive"}]}, {"compound": "COc1ccc(-c2[nH]c(-c3ccc(SC)cc3)nc2SCC(=O)Nc2nccs2)cc1", "values": [{"measurement": "Potency", "setting": "[1]", "result": "84.9 µM (active)"}, {"measurement": "Potency", "setting": "[2]", "result": "inactive"}, {"measurement": "Potency", "setting": "[3]", "result": "inactive"}, {"measurement": "Potency", "setting": "[4]", "result": "inactive"}]}, {"compound": "NC(=O)Nc1ccc(/C=C2\\C=Cc3ccccc32)cc1", "values": [{"measurement": "Potency", "setting": "[1]", "result": "inactive"}, {"measurement": "Potency", "setting": "[2]", "result": "inactive"}, {"measurement": "Potency", "setting": "[3]", "result": "inactive"}, {"measurement": "Potency", "setting": "[4]", "result": "44.1 µM (active)"}]}]}
